Results filed as inconclusive are left out. Activity calls are given as the source filed them. Unless noted, the call rests on the fitted dose curve; in most records, active means well fitted curve in the direction sought with a large enough effect; inconclusive means small, poorly fitted or top-dose-only effect, or another doubt; inactive means no such curve, though single readings can be large; an effect the other way counts as inactive or inconclusive.
Assays:
[1] = qHTS assay for measurement of the activity of small molecule inhibitors on Zika virus induced Caspase-3 activity in human astrocytoma cells (AID 1224859); further: potency means the concentration at half of the fitted maximal effect
Summary of the method: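 Human SNB-19 astrocytoma cells in RPMI 1640 with 10% FBS receive compound one hour ahead of Zika virus at 2 FFU/cell. After 6 h infection, caspase-3/7 activity is detected by Caspase-Glo luminescence.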

[2] = qHTS assay to identify small molecule inhibitors of chordoma cells - UCH-2 (AID 1259356); further: potency means the concentration at half of the fitted maximal effect
[3] = qHTS of pediatric cancer cell lines to identify multiple opportunities for drug repurposing: Primary screen for TC32 cells (AID 1347089); further: nearly all actives have a fitted effect of over 60% in size; further: potency means the concentration at half of the fitted maximal effect
Summary of the method: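 Luminescent CellTiter-Glo read-out of metabolically active TC32 cells after 48 h compound exposure. Primary: MIPE 11-point, 0.78 nM–46 µM; NPC 8-point, 0.59 nM–46 µM. Confirmatory: 11-point dilutions.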

[4] = qHTS of pediatric cancer cell lines to identify multiple opportunities for drug repurposing: Primary screen for DAOY cells (AID 1347090); further: nearly all actives have a fitted effect of over 55% in size; further: potency means the concentration at half of the fitted maximal effect
Summary of the method: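 Viability measured as metabolically active cells via CellTiter-Glo luminescence following 48 hours of compound exposure, 11-point dilutions in confirmatory testing. 500-1,000 cells/well plated 5 hours before dosing; controls were DMSO and 2.3 µM bortezomib.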

[5] = qHTS assay to identify small molecule inhibitors of chordoma cells - UCH-1 (AID 1259355); further: nearly all actives have a fitted effect of over 55% in size; further: potency means the concentration at half of the fitted maximal effect; series mostly up to about 46 µM
Summary of the method: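 Cells (800/well) were seeded and left overnight at 37 C, 5% CO2, then treated with drugs at 15 concentrations plus a combination mix of auranofin, camptothecin, doxorubicin, rubitecan and topotecan. Viability after 48hr was read by CellTiter-Glo luminescence.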

[6] = P-glycoprotein substrates identified in KB-8-5-11 adenocarcinoma cell line, qHTS therapeutic library screen (AID 1346987); further: nearly all actives have a fitted effect of over 65% in size; further: potency means the concentration at half of the fitted maximal effect
Summary of the method: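 KB-8-5-11: colchicine-selected sub-line of KB-3-1 over-expressing P-gp; assay medium lacked colchicine. 72 h drug exposure at 37 degree C, CellTiter-Glo.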

[7] = target: Atrial natriuretic peptide receptor 2 (Homo sapiens) (UniProt P20594); test: Natriuretic polypeptide receptor (hNpr2) antagonism - Pilot subtype selectivity assay (AID 1347050; calls by dose curve; further: potency means the concentration at half of the fitted maximal effect)
Sequence of Atrial natriuretic peptide receptor 2 (Homo sapiens) (P20594 whole entry, looked up): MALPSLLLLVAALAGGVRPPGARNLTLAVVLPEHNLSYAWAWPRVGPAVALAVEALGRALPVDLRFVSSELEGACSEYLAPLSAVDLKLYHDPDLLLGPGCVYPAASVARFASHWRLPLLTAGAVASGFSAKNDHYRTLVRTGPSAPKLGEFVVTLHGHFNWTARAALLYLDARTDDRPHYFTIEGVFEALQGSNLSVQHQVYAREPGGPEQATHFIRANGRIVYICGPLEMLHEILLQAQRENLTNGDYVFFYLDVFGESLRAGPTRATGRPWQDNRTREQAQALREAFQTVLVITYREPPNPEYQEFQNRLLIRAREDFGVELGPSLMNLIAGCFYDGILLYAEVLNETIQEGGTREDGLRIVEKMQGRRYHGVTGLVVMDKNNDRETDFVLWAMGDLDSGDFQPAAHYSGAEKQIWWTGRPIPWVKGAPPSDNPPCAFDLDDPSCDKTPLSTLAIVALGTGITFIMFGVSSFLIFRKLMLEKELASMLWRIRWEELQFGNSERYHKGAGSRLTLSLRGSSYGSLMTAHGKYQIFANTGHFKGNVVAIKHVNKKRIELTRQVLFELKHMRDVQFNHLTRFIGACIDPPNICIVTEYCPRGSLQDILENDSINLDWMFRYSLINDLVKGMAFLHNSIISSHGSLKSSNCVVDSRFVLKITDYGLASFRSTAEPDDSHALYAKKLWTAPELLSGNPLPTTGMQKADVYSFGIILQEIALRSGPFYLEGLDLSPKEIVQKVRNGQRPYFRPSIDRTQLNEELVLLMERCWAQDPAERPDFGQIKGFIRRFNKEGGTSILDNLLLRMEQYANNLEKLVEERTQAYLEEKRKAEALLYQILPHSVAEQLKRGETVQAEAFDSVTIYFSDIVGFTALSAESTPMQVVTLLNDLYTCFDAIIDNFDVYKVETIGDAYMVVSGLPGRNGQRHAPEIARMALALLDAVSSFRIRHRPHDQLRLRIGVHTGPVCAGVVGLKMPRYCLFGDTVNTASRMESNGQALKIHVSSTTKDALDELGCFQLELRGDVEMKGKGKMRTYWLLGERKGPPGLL
Summary of the method: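 HEK293 cells expressing hNpr2 and a GloSensor cGMP luciferase sensor, 1500/well, preloaded 2 h with 2% GloSensor reagent, compound 30 min, then 1 nM hNppC for 20 min. Antagonism from luminescence after versus baseline pre-read; LOPAC in 1:5 titrations.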

[8] = target: Parathyroid hormone/parathyroid hormone-related peptide receptor (Homo sapiens) (UniProt Q03431); test: qHTS for PTHR1 Agonists: Optimization Screen against the NCGC LOPAC library (AID 1347079);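 further: GloSensor cAMP luminescence in HEK-293 GP2 cells expressing human PTHR1 with IBMX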; further: potency means the concentration at half of the fitted maximal effect
Sequence of Parathyroid hormone/parathyroid hormone-related peptide receptor (Homo sapiens) (Q03431 whole entry, looked up): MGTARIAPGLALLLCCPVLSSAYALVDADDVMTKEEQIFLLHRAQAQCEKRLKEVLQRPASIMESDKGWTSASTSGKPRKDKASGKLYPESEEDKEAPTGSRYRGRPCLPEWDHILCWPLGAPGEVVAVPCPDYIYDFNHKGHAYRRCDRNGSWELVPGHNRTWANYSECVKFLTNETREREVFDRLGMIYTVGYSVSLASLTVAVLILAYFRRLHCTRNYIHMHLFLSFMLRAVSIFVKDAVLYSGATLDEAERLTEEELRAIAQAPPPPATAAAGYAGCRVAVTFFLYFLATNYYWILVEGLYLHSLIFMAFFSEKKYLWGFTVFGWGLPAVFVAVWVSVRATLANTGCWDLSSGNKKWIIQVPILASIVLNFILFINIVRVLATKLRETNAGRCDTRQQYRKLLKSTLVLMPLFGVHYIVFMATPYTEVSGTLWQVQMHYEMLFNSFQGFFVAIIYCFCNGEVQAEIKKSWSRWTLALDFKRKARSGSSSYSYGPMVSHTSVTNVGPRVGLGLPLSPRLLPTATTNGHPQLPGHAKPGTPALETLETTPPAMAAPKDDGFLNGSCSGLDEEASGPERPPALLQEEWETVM
Summary of the method: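 Compounds were tested across a qHTS titration. PTHR1-expressing GP2 cells report cAMP rises via GloSensor luminescence after 1 hr compound exposure at 37C with IBMX present.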

[9] = NS1 protein of Zika virus - qHTS assay to identify small molecule inhibitors in human HEK 293 cells (AID 1347053); further: series mostly up to about 46 µM; nearly all actives have a fitted effect of over 55% in size
Summary of the method: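 HEK 293 cells, seeded 20 h at 37 C, were pretreated with compound 1 h, then infected with ZIKV MR766 (MOI = 0.5) for 24 h. NS1 was read by TR-FRET with two anti-NS1 antibodies, normalized to uninfected and infected wells.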

[10] = Natriuretic polypeptide receptor (hNpr1) antagonism - Pilot counterscreen GloSensor control cell line (AID 1347045; calls by dose curve; further: potency means the concentration at half of the fitted maximal effect)
Summary of the method: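 HEK293 cells carrying the GloSensor cGMP sensor (GIP/pGS-40F) were loaded with 2% GloSensor reagent for 2 h, exposed to compounds for 30 min, and then stimulated with 50 uM sodium nitroprusside for 20 min at room temperature.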

[11] = target: Atrial natriuretic peptide receptor 1 (Homo sapiens) (UniProt P16066); test: Natriuretic polypeptide receptor (hNpr1) antagonism - Pilot screen (AID 1347049; calls by dose curve;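 further: agonist-evoked cGMP luminescence read 20 min after hNppA addition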; further: potency means the concentration at half of the fitted maximal effect)
Sequence of Atrial natriuretic peptide receptor 1 (Homo sapiens) (P16066 whole entry, looked up): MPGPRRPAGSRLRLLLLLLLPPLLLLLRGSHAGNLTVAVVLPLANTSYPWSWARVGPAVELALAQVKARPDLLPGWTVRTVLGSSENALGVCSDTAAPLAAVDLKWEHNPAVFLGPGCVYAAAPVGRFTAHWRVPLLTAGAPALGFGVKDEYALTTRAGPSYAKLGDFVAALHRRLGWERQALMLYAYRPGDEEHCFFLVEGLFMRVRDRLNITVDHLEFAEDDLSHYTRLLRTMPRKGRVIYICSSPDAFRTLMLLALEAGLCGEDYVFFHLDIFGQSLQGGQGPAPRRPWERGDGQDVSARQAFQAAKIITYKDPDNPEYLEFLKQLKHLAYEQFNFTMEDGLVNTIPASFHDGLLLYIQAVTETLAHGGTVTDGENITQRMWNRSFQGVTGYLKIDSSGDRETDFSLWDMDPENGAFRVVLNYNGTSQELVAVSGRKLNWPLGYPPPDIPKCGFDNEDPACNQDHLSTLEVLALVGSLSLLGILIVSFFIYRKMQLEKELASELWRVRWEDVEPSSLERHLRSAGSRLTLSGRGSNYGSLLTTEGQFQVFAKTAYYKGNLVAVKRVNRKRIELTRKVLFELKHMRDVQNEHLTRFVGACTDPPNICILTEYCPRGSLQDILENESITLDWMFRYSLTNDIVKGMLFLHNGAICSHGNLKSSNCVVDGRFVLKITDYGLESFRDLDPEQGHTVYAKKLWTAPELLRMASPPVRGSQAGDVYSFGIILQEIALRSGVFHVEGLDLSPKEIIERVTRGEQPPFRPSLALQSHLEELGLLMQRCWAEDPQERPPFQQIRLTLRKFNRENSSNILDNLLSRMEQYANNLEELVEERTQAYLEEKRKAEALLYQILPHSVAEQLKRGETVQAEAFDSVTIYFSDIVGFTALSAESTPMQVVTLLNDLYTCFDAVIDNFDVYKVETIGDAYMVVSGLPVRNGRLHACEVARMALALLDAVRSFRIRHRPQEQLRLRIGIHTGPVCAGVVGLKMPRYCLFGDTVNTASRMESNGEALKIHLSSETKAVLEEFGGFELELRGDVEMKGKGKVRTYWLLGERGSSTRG
Summary of the method: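 HEK293 cells expressing hNpr1 and GloSensor cGMP luciferase, 1500/well, loaded with 2% GloSensor reagent 2 h, compound 30 min at room temperature; luminescence read before and 20 min after 0.1 nM hNppA stimulation.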

[12] = target: T1, Tyrosine-protein phosphatase non-receptor type substrate 1 (Homo sapiens) + Leukocyte surface antigen CD47 (Homo sapiens) (UniProt P78324+Q08722); test: CD47-SIRPalpha protein protein interaction - LANCE assay qHTS validation (AID 1347057; active means well fitted curve in the direction sought with a large enough effect in the signal ratio, with a control signal flat, not every such curve was filed as active; the % refers to the signal ratio; further: series mostly up to about 38 µM)
T1 sequence (P78324 whole entry, looked up): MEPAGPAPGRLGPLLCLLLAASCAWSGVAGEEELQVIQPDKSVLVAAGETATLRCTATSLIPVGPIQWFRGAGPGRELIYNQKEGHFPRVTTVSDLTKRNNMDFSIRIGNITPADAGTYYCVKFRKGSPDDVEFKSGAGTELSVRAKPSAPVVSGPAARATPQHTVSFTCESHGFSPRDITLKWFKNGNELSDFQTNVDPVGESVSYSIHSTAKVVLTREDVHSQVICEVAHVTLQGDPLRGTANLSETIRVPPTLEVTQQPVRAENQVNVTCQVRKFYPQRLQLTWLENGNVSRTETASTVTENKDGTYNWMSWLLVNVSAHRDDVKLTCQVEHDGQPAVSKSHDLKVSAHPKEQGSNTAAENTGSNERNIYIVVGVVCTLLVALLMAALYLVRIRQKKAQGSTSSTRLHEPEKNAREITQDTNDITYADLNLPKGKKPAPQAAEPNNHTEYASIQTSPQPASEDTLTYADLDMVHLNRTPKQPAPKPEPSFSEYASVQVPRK
T1 sequence (Q08722 whole entry, looked up): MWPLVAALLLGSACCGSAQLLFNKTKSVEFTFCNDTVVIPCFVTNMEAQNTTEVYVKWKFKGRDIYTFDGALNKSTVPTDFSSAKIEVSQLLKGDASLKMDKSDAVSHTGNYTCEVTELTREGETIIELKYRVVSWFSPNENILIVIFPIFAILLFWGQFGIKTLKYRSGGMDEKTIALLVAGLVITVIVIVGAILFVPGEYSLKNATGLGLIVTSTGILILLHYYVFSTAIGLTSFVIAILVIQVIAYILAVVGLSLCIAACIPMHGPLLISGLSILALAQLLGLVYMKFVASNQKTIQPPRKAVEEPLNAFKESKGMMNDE
Summary of the method: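 First, His-tagged CD47 and Eu-labelled anti-His antibody met the compound for 30 min; next, site-specifically biotinylated SIRPalpha was added for 30 min; finally streptavidin-APC was added before reading the TR-FRET ratio.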

[13] = target: T1, Tyrosine-protein phosphatase non-receptor type substrate 1 (Homo sapiens) + Leukocyte surface antigen CD47 (Homo sapiens); test: CD47-SIRPalpha protein protein interaction - HTRF assay qHTS validation (AID 1347058; active means well fitted curve in the direction sought with a large enough effect in the signal ratio, not every such curve was filed as active; the % refers to the signal ratio;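 further: recombinant soluble extracellular CD47 with His tag and biotinylated SIRPalpha domains; series mostly up to about 38 µM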)
Summary of the method: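 TR-FRET read (Ch1/Ch2 ratio) of soluble extracellular CD47 and Avi-biotinylated SIRPalpha domains in PBS pH 7.4 with 0.05% IGEPAL; 7-point compound titration. Sequential 30 min room-temperature steps; non-biotinylated SIRPalpha as control inhibitor.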

[14] = target: T1, Tyrosine-protein phosphatase non-receptor type substrate 1 (Homo sapiens) + Leukocyte surface antigen CD47 (Homo sapiens); test: CD47-SIRPalpha protein protein interaction - Alpha assay qHTS validation (AID 1347059);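 further: bead proximity luminescence from CD47 binding SIRPalpha after compound preincubation with SIRPalpha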
Summary of the method: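 Biotinylated Avi-tagged SIRPalpha (25 nM) preincubated 30 min with compound, then His-tagged CD47 (12.5 nM) added 30 min; AlphaScreen with Ni-NTA acceptor and streptavidin donor beads. PBS pH 7.4, 0.05% IGEPAL, room temperature; 7-point titrations.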

Measured: Potency

Cc1c(C(=O)O)c(O)cc2c1C(=O)c1c(O)c([C@@H]3O[C@H](CO)[C@@H](O)[C@H](O)[C@H]3O)c(O)c(O)c1C2=O
inactive: [1] | [2] | [3] | [4]

COc1cccc2c1C(=O)c1c(O)c3c(c(O)c1C2=O)C[C@@](O)(C(=O)CO)C[C@@H]3O[C@H]1C[C@H](N)[C@H](O[C@@H]2CCCCO2)[C@H](C)O1
active: [5] 3.98 µM | [2] 18.3 µM | [3] 0.47 µM | [4] 1.68 µM
inactive: [1] | [6]

Cc1ccccc1CNc1ncnc2c1ncn2C1OC(CO)C(O)C1O (configuration not stated)
inactive: [1] | [5] | [7] | [8]

Nc1ccc(C(=O)O)c(O)c1
inactive: [1] | [5] | [2] | [6] | [9] | [3] | [4]

CCCCCCCCCCCC(=O)[O][Sn]([CH2]CCC)([CH2]CCC)[O]C(=O)CCCCCCCCCCC
inactive: [1] | [2] | [6] | [9] | [3] | [4]

c1ccc2sc(SSc3nc4ccccc4s3)nc2c1
inactive: [1] | [5] | [2] | [6] | [9] | [3] | [4]

Cc1[nH]cnc1CN1CCc2c(c3ccccc3n2C)C1=O
inactive: [1] | [5] | [2] | [9] | [3] | [4]

C=CCCCCCCCCC(=O)O
inactive: [1] | [5] | [2] | [6] | [9] | [3] | [4]

CCCC(=O)OC[C@@H](OC(=O)CCC)[C@@H](OC(=O)CCC)[C@H](Cn1c2nc(=O)[nH]c(=O)c-2nc2cc(C)c(C)cc21)OC(=O)CCC
inactive: [1] | [5] | [2] | [9] | [3] | [4]

O=C(O)CC1CC(c2ccccc2)=NO1 (configuration not stated)
inactive: [1] | [6] | [7]
active: [8] 10.6 µM

O=C(OCc1ccccc1)c1ccccc1
inactive: [1] | [5] | [2] | [6] | [9] | [3] | [4]

Cc1ccc(C(=O)c2ccc(CC(=O)O)n2C)cc1
inactive: [1] | [5] | [2] | [6] | [9] | [3] | [4]

Nc1ccc(O)c([N+](=O)[O-])c1
inactive: [1] | [6] | [9] | [4]

CCCn1c(=O)c2[nH]c(-c3ccc(OCC(=O)NCCN)cc3)nc2n(CCC)c1=O
inactive: [1] | [10] | [11] | [7] | [8]

O=C1O/C(=C/Br)CCC1c1cccc2ccccc12 (configuration not stated)
inactive: [1] | [8]
active: [10] 16.5 µM | [7] 11.7 µM

Nc1ncnc2c1ncn2[C@@H]1O[C@H](COP(=O)(O)OP(=O)(O)OP(=O)(O)OP(=O)(O)OC[C@@H]2O[C@H](n3cnc4c(N)ncnc43)[C@@H](O)[C@H]2O)[C@@H](O)[C@H]1O
inactive: [1] | [10] | [11] | [7] | [9] | [12] | [13] | [14] | [8]

O=C(c1ccc(OCCCc2cnc[nH]2)cc1)C1CC1
inactive: [1] | [11] | [7] | [9] | [12] | [13] | [14] | [8]

Cc1nc2sccn2c(=O)c1CCN1CCC(=C(c2ccccc2)c2ccc(F)cc2)CC1
inactive: [1] | [10] | [11] | [7] | [8]

O=[N+]([O-])c1ccc(CSc2ncnc3c2ncn3[C@@H]2O[C@H](CO)[C@@H](O)[C@H]2O)cc1
inactive: [1] | [10] | [11] | [7] | [9] | [12] | [14] | [8]

O=[N+]([O-])c1ccc2c(c1)S(=O)(=O)C=C2
inactive: [1] | [12] | [14] | [8]
active: [10] 9.27 µM | [11] 10.7 µM | [7] 5.85 µM

CCc1c(C(=O)NCCc2ccc(N3CCCCC3)cc2)[nH]c2ccc(Cl)cc12
inactive: [1] | [10] | [7] | [8]

NCC1OC(O[C@H]2[C@H](O)[C@@H](OC3C(O)C(N)CC(N)C3OC3OC(CO)C(O)C(O)C3N)O[C@@H]2CO)C(N)C(O)C1O (some centres not stated)
inactive: [1] | [10] | [11] | [7] | [9] | [12] | [13] | [14] | [8]

CN(C)c1ccc(C(=C2C=CC(=[N+](C)C)C=C2)c2ccccc2)cc1
active: [6] 23.1 µM | [3] 0.105 µM | [4] 0.106 µM
inactive: [1]

CN1CCc2cccc3c2C1Cc1ccc(O)c(O)c1-3 (configuration not stated)
inactive: [1] | [10] | [11] | [7] | [9] | [14] | [8]

CN(C)c1nc2c(Br)c(Br)c(Br)c(Br)c2[nH]1
inactive: [1] | [10] | [11] | [7] | [8]

CN(C)c1ccc(/C=C2\C(=O)Nc3ccccc32)cc1
active: [1] 10 µM | [10] 4.14 µM | [11] 1.2 µM | [7] 10.4 µM
inactive: [8]

O=C(O)CC[C@@H](C(=O)O)N1C(=O)c2ccccc2C1=O
inactive: [1] | [10] | [11] | [7] | [9] | [12] | [13] | [14] | [8]

N#C/C(=C\c1ccc(O)c(O)c1)C(=O)c1ccc(O)c(O)c1
inactive: [1] | [10] | [11] | [7] | [12] | [8]

CO/N=C(\C(=O)N[C@@H]1C(=O)N2C(C(=O)O)=C(COC(C)=O)CS[C@H]12)c1csc(N)n1
inactive: [1] | [11] | [7] | [9] | [12] | [13] | [14] | [8]

O=C1NC(=O)/C(=C/c2ccc3nccnc3c2)S1
inactive: [1] | [10] | [11] | [7] | [12] | [14] | [8]

NC(=S)c1ccc[n+]([C@@H]2O[C@@H](COP(=O)([O-])OP(=O)(O)OC[C@H]3O[C@@H](n4cnc5c(N)ncnc54)[C@H](OP(=O)(O)O)[C@@H]3O)C(O)C2O)c1 (some centres not stated)
inactive: [1] | [11] | [7] | [9] | [12] | [13] | [14] | [8]

COc1cc2nc(N3CCN(C(=O)OCc4ccccc4)C(C(=O)NC(C)(C)C)C3)nc(N)c2cc1OC (configuration not stated)
inactive: [1] | [10] | [7] | [8]
